# In PubChem BioAssay (EPA / NIEHS):
# Calls of active or inactive are those of the source. The calls were made as follows: active = hit-call score of the fitted dose curve at least 0.9, where 1 is the maximum; inactive = score below 0.9.
# How the values were obtained:
# Settings in all cases: mRNA level, 48 h; actives raise or lower the signal
# [1] = read-out: matrix metalloproteinase-10 (MMP10), MMP10 (gene 4319); experiment: LTEA_HepaRG_MMP10: Life Technologies and Expression Analysis (LTEA) Assay for matrix metalloproteinase-10 (MMP10) using HepaRG (AID 2283517)
# Summary of the method: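 HepaRG, collagen I, ~100,000 cells/well; serum-free induction medium; 48 h exposure, duplicate, 8-pt half-log to 100 uM, 0.5% DMSO. Readout: TaqMan qRT-PCR, normalized to ACTB/GAPDH/POLR2A; bidirectional fit vs DMSO.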
# MYC, MYC (gene 4609) = experiment: LTEA_HepaRG_MYC: Life Technologies and Expression Analysis (LTEA) Assay for MYC using HepaRG (AID 2283518)
# Summary of the method: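 MYC transcript changes, up or down relative to 0.5% DMSO, from TaqMan qRT-PCR normalized to three housekeeping genes. Human HepaRG cultures received chemicals for 48 h at eight half-log concentrations up to 100 uM, in duplicate.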
# [2] = read-out: matrix metalloproteinase-3 (MMP3), MMP3 (gene 4314); experiment: LTEA_HepaRG_MMP3: Life Technologies and Expression Analysis (LTEA) Assay for matrix metalloproteinase-3 (MMP3) using HepaRG (AID 2283519)
# Summary of the method: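 Differentiated human HepaRG cells, plated 48 h on collagen I, were exposed in duplicate for 48 h in serum-free induction medium to eight half-log concentrations up to 100 uM in 0.5% DMSO. MMP3 mRNA was quantified by TaqMan qRT-PCR, normalised to ACTB, GAPDH and POLR2A.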
# [3] = read-out: Paternally Expressed 10 (PEG10), PEG10 (gene 23089); experiment: LTEA_HepaRG_PEG10: Life Technologies and Expression Analysis (LTEA) Assay for Paternally Expressed 10 (PEG10) using HepaRG (AID 2283520)
# Summary of the method: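 HepaRG, 48 h post-plating → serum-free induction medium → 48 h chemical exposure (duplicate, 8-pt, max 100 uM, half-log, 0.5% DMSO) → lysis in RLT → TaqMan qRT-PCR for PEG10, ACTB/GAPDH/POLR2A normalisation.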
# [4] = read-out: Nuclear factor NF-kappa-B p105 subunit (Homo sapiens) (UniProt P19838); experiment: LTEA_HepaRG_NFKB1: Life Technologies and Expression Analysis (LTEA) Assay for Nuclear Factor Kappa B Subunit 1 (NFKB1) using HepaRG (AID 2283521);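 as to outcome: TaqMan qRT-PCR transcript normalised to ACTB GAPDH and POLR2A housekeeping genes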
# Summary of the method: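 Differentiated human HepaRG cells in serum-free induction medium with 0.5% DMSO were exposed for 48 h to eight half-log concentrations, top 100 uM, in duplicate. NFKB1 mRNA measured by Fluidigm TaqMan qRT-PCR, normalised to ACTB, GAPDH and POLR2A; bidirectional fit versus DMSO.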
# [5] = read-out: Protein phosphatase 2A (PPP2R4), PTPA (gene 5524); experiment: LTEA_HepaRG_PPP2R4: Life Technologies and Expression Analysis (LTEA) Assay for Protein phosphatase 2A (PPP2R4) using HepaRG (AID 2283522)
# Summary of the method: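 Readout is PPP2R4 transcript level by microfluidic qRT-PCR after 48 h chemical treatment of human HepaRG liver cells. Concentrations spanned 100 uM downward in half-log steps; gain or loss of signal was fitted relative to DMSO.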
# [6] = read-out: Phosphatase and tensin (PTEN), PTEN (gene 5728); experiment: LTEA_HepaRG_PTEN: Life Technologies and Expression Analysis (LTEA) Assay for Phosphatase and tensin (PTEN) using HepaRG (AID 2283523)
# Summary of the method: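 Differentiated human HepaRG cells, plated 48 h then switched to serum-free induction medium, were exposed in duplicate for 48 h to eight half-log concentrations up to 100 uM in 0.5% DMSO. PTEN mRNA measured by TaqMan qRT-PCR, normalized to ACTB/GAPDH/POLR2A, bidirectional fit versus DMSO.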
# [7] = read-out: solute carrier (SLC22A1), SLC22A1 (gene 6580); experiment: LTEA_HepaRG_SLC22A1: Life Technologies and Expression Analysis (LTEA) Assay for solute carrier (SLC22A1) using HepaRG (AID 2283524)
# Summary of the method: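 Human HepaRG cells were plated 48 h, switched to serum-free induction medium, then exposed in duplicate for 48 h to 8-point half-log series from 100 uM in 0.5% DMSO. SLC22A1 mRNA measured by qRT-PCR, normalized to ACTB/GAPDH/POLR2A, fitted bidirectionally versus DMSO.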
# [8] = read-out: Pyruvate Dehydrogenase Kinase 4 (PDK4), PDK4 (gene 5166); experiment: LTEA_HepaRG_PDK4: Life Technologies and Expression Analysis (LTEA) Assay for Pyruvate Dehydrogenase Kinase 4 (PDK4) using HepaRG (AID 2283525)
# Summary of the method: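 Differentiated human HepaRG cells, pre-cultured 48 h, were exposed in duplicate for 48 h in serum-free induction medium to eight half-log concentrations up to 100 uM in 0.5% DMSO. PDK4 mRNA was quantified by qRT-PCR, normalized to ACTB, GAPDH and POLR2A, bidirectional fitting versus DMSO.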
# [9] = read-out: NAD(P)H dehydrogenase [quinone] 1 (NQO1), NQO1 (gene 1728); experiment: LTEA_HepaRG_NQO1: Life Technologies and Expression Analysis (LTEA) Assay for NAD(P)H dehydrogenase [quinone] 1 (NQO1) using HepaRG (AID 2283526)
# Summary of the method: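 HepaRG, 48 h post-plating → serum-free induction medium → test chemical 48 h (duplicate, 100 uM top, half-log x8, 0.5% DMSO) → RNA isolation → qRT-PCR, ACTB/GAPDH/POLR2A normalization; bidirectional curve fit vs DMSO baseline.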
# Nuclear factor NF-kappa-B p105 subunit (Homo sapiens), sequence (P19838 whole entry, looked up): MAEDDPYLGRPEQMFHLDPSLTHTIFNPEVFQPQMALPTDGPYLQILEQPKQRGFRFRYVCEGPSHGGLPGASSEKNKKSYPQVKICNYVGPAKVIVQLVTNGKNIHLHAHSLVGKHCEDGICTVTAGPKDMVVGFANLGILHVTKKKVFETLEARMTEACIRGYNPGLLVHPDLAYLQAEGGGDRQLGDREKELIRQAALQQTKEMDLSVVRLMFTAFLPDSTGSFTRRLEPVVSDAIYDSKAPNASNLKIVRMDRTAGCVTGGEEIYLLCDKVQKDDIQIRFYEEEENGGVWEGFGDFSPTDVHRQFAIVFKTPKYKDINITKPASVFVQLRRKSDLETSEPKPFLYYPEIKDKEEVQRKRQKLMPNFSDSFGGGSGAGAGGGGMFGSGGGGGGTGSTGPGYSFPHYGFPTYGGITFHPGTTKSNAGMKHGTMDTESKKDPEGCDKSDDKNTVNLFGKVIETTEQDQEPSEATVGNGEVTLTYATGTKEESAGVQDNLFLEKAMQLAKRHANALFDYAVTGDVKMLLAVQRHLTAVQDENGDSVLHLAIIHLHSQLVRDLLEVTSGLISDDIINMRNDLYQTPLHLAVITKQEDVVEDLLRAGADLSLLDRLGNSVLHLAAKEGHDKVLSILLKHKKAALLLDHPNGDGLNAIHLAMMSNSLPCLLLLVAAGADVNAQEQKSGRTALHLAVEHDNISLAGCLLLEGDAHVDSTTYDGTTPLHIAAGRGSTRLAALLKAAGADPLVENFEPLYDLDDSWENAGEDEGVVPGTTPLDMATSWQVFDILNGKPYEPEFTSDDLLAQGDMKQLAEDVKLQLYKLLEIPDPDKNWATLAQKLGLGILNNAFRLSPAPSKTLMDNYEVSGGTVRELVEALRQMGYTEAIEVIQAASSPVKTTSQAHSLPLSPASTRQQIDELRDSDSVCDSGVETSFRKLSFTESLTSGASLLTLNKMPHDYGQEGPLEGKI
smiles,measurement,setting,value
OC[C@@H](O)[C@@H](O)[C@H](O)[C@H](O)CO,outcome,[1],inactive
same,outcome,"MYC, MYC (gene 4609)",inactive
same,outcome,[2],inactive
same,outcome,[3],inactive
same,outcome,[4],inactive
same,outcome,[5],inactive
same,outcome,[6],inactive
same,outcome,[7],inactive
same,outcome,[8],inactive
CC(=O)Oc1ccccc1C(=O)O,outcome,[1],inactive
same,outcome,"MYC, MYC (gene 4609)",inactive
same,outcome,[2],inactive
same,outcome,[3],inactive
same,outcome,[4],inactive
same,outcome,[5],inactive
same,outcome,[6],inactive
same,outcome,[7],inactive
same,outcome,[8],inactive
CC1=C(/C=C/C(C)=C/C=C/C(C)=C/CO)C(C)(C)CCC1,outcome,[1],inactive
same,outcome,"MYC, MYC (gene 4609)",inactive
same,AC50,[2],23.1 µM (active)
same,outcome,[3],inactive
same,outcome,[4],inactive
same,outcome,[5],inactive
same,outcome,[6],inactive
same,AC50,[7],10.4 µM (active)
same,outcome,[8],inactive
CC(CO)OC(C)CO (centres undefined) (tested in a mixture with another compound),outcome,[1],inactive
same,outcome,"MYC, MYC (gene 4609)",inactive
same,outcome,[2],inactive
same,outcome,[3],inactive
same,outcome,[4],inactive
same,outcome,[5],inactive
same,outcome,[6],inactive
same,outcome,[7],inactive
same,outcome,[8],inactive
same,outcome,[9],inactive
O=C(OCCCCCOC(=O)c1ccccc1)c1ccccc1,outcome,[1],inactive
same,AC50,"MYC, MYC (gene 4609)",2.26 µM (active)
same,AC50,[2],2.23 µM (active)
same,outcome,[3],inactive
same,AC50,[4],2.08 µM (active)
same,AC50,[5],2.43 µM (active)
same,AC50,[6],1.85 µM (active)
same,outcome,[7],inactive
same,AC50,[8],0.309 µM (active)
same,AC50,[9],1.8 µM (active)
Cc1ccc(C)c(C)c1,outcome,[1],inactive
same,outcome,"MYC, MYC (gene 4609)",inactive
same,outcome,[2],inactive
same,outcome,[3],inactive
same,outcome,[4],inactive
same,outcome,[5],inactive
same,outcome,[6],inactive
same,outcome,[7],inactive
same,outcome,[8],inactive
same,outcome,[9],inactive
CN1CCN(Cc2cc(-c3ccc4[nH]c(=O)oc4c3)co2)[C@@H](c2ccc(F)cc2)C1,outcome,[1],inactive
same,outcome,"MYC, MYC (gene 4609)",inactive
same,outcome,[2],inactive
same,AC50,[3],82.7 µM (active)
same,outcome,[4],inactive
same,outcome,[5],inactive
same,outcome,[6],inactive
same,AC50,[7],50 µM (active)
same,AC50,[8],88.5 µM (active)
CC(C)(C)c1cc(O)c(C(C)(C)C)cc1O,AC50,[1],93.6 µM (active)
same,outcome,"MYC, MYC (gene 4609)",inactive
same,AC50,[2],50 µM (active)
same,AC50,[3],32.5 µM (active)
same,outcome,[4],inactive
same,outcome,[5],inactive
same,AC50,[6],87.6 µM (active)
same,AC50,[7],76.8 µM (active)
same,outcome,[8],inactive
COc1cc(-c2nc(NC(=O)c3cc4cc(C)cc(C)c4n3CC(=O)O)sc2CCC2CCCCC2)c(OC)cc1Cl,AC50,[1],3.51 µM (active)
same,AC50,"MYC, MYC (gene 4609)",19.8 µM (active)
same,outcome,[2],inactive
same,AC50,[3],11.9 µM (active)
same,AC50,[4],19.4 µM (active)
same,AC50,[5],8.71 µM (active)
same,AC50,[6],16.8 µM (active)
same,AC50,[7],7.07 µM (active)
same,AC50,[8],24.4 µM (active)
Cc1ccccc1Cl,outcome,[1],inactive
same,outcome,"MYC, MYC (gene 4609)",inactive
same,outcome,[2],inactive
same,outcome,[3],inactive
same,outcome,[5],inactive
same,outcome,[6],inactive
same,outcome,[7],inactive
same,outcome,[8],inactive
C=CCOC(=O)c1ccccc1C(=O)OCC=C,outcome,[1],inactive
same,outcome,[2],inactive
same,outcome,[3],inactive
same,outcome,[4],inactive
same,outcome,[5],inactive
same,outcome,[6],inactive
same,outcome,[7],inactive
same,outcome,[8],inactive
CC(=O)C(C)=CC1C(C)=CCCC1(C)C (centres undefined),outcome,[1],inactive
same,outcome,"MYC, MYC (gene 4609)",inactive
same,outcome,[2],inactive
same,outcome,[3],inactive
same,outcome,[5],inactive
same,outcome,[6],inactive
same,outcome,[7],inactive
same,outcome,[8],inactive
COc1cc(S(=O)(=O)O)c(C)cc1N=Nc1c(O)ccc2cc(S(=O)(=O)O)ccc12,outcome,[1],inactive
same,outcome,"MYC, MYC (gene 4609)",inactive
same,outcome,[2],inactive
same,outcome,[3],inactive
same,outcome,[5],inactive
same,outcome,[6],inactive
same,outcome,[7],inactive
same,outcome,[8],inactive
same,outcome,[9],inactive
CCOc1ccc2c(c1)C(C)=CC(C)(C)N2,outcome,[1],inactive
same,outcome,"MYC, MYC (gene 4609)",inactive
same,outcome,[2],inactive
same,AC50,[3],31.8 µM (active)
same,AC50,[5],50 µM (active)
same,outcome,[6],inactive
same,outcome,[7],inactive
same,outcome,[8],inactive
same,outcome,[9],inactive
Cc1nc(C)nc(N2C[C@@H](C)N(c3ccnc([C@@H](C)O)n3)[C@@H](C)C2)n1,outcome,[1],inactive
same,outcome,"MYC, MYC (gene 4609)",inactive
same,AC50,[2],25 µM (active)
same,outcome,[3],inactive
same,outcome,[4],inactive
same,outcome,[5],inactive
same,outcome,[6],inactive
same,outcome,[8],inactive
same,outcome,[9],inactive
CCCc1cc(=O)[nH]c(=S)[nH]1,outcome,[1],inactive
same,outcome,"MYC, MYC (gene 4609)",inactive
same,outcome,[2],inactive
same,outcome,[3],inactive
same,outcome,[5],inactive
same,outcome,[6],inactive
same,outcome,[7],inactive
same,outcome,[8],inactive
NCCO,outcome,[1],inactive
same,outcome,"MYC, MYC (gene 4609)",inactive
same,outcome,[2],inactive
same,outcome,[3],inactive
same,outcome,[5],inactive
same,outcome,[6],inactive
same,outcome,[7],inactive
same,outcome,[8],inactive
O=C(O)Cc1ccccc1Nc1c(Cl)cccc1Cl,outcome,[1],inactive
same,outcome,"MYC, MYC (gene 4609)",inactive
same,outcome,[2],inactive
same,outcome,[3],inactive
same,outcome,[5],inactive
same,outcome,[6],inactive
same,outcome,[7],inactive
same,outcome,[8],inactive
COC(=O)c1ccc(O)cc1,outcome,[1],inactive
same,outcome,[2],inactive
same,outcome,[3],inactive
same,outcome,[4],inactive
same,outcome,[5],inactive
same,outcome,[6],inactive
same,outcome,[7],inactive
same,outcome,[8],inactive
Cc1cc(=O)[nH]c(=S)[nH]1,outcome,[1],inactive
same,outcome,[2],inactive
same,outcome,[3],inactive
same,outcome,[4],inactive
same,outcome,[5],inactive
same,outcome,[6],inactive
same,outcome,[7],inactive
same,outcome,[8],inactive
CC(=O)OCCOCCOCCOC(C)=O,outcome,[1],inactive
same,outcome,"MYC, MYC (gene 4609)",inactive
same,outcome,[2],inactive
same,outcome,[3],inactive
same,outcome,[5],inactive
same,outcome,[6],inactive
same,outcome,[7],inactive
same,outcome,[8],inactive
same,outcome,[9],inactive
